The panel holds about 79,000 compounds, 15% with a hit somewhere; the sample as a whole holds those more often. Active and inactive are the calls of the source. Rule as the data show it: active = growth inhibition above about 70%; inactive = the rest.
Key:
[1] = NCI Yeast Anticancer Drug Screen. Data for the rad50 strain (AID 155);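 also: 0% = growth of vehicle-only cultures of the same strain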; settings: S. cerevisiae rad50 strain growth inhibition, active compounds read high
Procedure, shortened: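 Relative growth inhibition (compound vs vehicle) was measured in yeast with a defined repair-gene alteration.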

[2] = NCI Yeast Anticancer Drug Screen. Data for the mec2-1 strain (AID 157); settings: S. cerevisiae mec2-1 strain, active compounds read high
Procedure, shortened: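 Test agents were screened against the mec2-1 yeast strain, with defined DNA repair or cell cycle alteration. Growth was scored as inhibition against vehicle-only controls.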

[3] = NCI Yeast Anticancer Drug Screen. Data for the sgs1 mgt1 strain (AID 161);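 also: 0% = growth of cultures given vehicle only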; settings: S. cerevisiae sgs1 mgt1 strain, active compounds read high
Procedure, shortened: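 Inhibition of yeast growth, normalised to vehicle-treated controls, is reported for a strain bearing genetic alterations in DNA damage repair.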

[4] = NCI Yeast Anticancer Drug Screen. Data for the cln2 rad14 strain (AID 165);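 also: 0% = growth equal to vehicle treated cultures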; settings: S. cerevisiae cln2 rad14 strain, active compounds read high
Procedure, shortened: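 Growth of compound-exposed yeast (cln2 rad14 genotype) measured and expressed as inhibition relative to vehicle.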

[5] = NCI Yeast Anticancer Drug Screen. Data for the bub3 strain (AID 167); settings: S. cerevisiae bub3 mutant strain, active compounds read high
Procedure, shortened: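 Screening used yeast with an engineered genetic alteration affecting cell cycle control. Compound-exposed cultures were compared with vehicle cultures, and reduced growth was taken as inhibition.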

[6] = NCI Yeast Anticancer Drug Screen. Data for the mlh1 rad18 strain (AID 175); settings: S. cerevisiae mlh1 rad18 strain growth inhibition, active compounds read high
Procedure, shortened: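 In this whole-cell yeast screen, a strain with altered DNA damage repair is challenged with compound, and its growth is measured against matched vehicle-treated controls.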

[7] = at 5.0 µM (retest, dose inferred, filed as 0.5)
[8] = at 50.0 µM (retest, dose inferred, filed as 5.0)

Measured: growth inhibition

Cc1csc(N)[n+]1CCC(=O)[O-]
inactive: [1]; [7] -1% | [1]; [8] -3% | [1]; at 50.0 µM -3.95% | [2]; [7] -1% | [2]; [8] -2% | [2]; at 50.0 µM -23.1% | [3]; [7] -1% | [3]; [8] -2% | [3]; at 50.0 µM -2.8% | [4]; [7] -3% | [4]; [8] 3% | [4]; at 50.0 µM 31.5% | [5]; [7] -1% | [5]; [8] 1% | [5]; at 50.0 µM -14.6% | [6]; [7] 0% | [6]; [8] -3% | [6]; at 50.0 µM -24.5%

O=C(COc1ccc(Br)cc1Br)N1N=C(c2ccc([N+](=O)[O-])o2)CC1(O)c1ccccc1 (stereo not given)
inactive: [1]; [7] 23% | [1]; [8] 23% | [1]; at 50.0 µM 19.4% | [2]; [7] 6% | [2]; [8] 6% | [3]; [7] 12% | [3]; [8] 12% | [4]; [7] 0% | [4]; [8] 0% | [5]; [7] 7% | [5]; [8] 7% | [5]; at 50.0 µM 59.6% | [6]; [7] 22% | [6]; [8] 22% | [6]; at 50.0 µM 58.8%
active: [2]; at 50.0 µM 71.2% | [3]; at 50.0 µM 70.7% | [4]; at 50.0 µM 76.2%

COc1cc2c(c(O)c1C)C(=O)C(Cl)=CC2=O
active: [1]; [7] 99% | [1]; [8] 99% | [1]; at 50.0 µM 99.1% | [2]; [7] 99% | [2]; [8] 99% | [2]; at 50.0 µM 99.2% | [3]; [7] 99% | [3]; [8] 98% | [3]; at 50.0 µM 99.3% | [4]; [7] 98% | [4]; [8] 98% | [4]; at 50.0 µM 98.9% | [5]; [7] 99% | [5]; [8] 99% | [5]; at 50.0 µM 99.2% | [6]; [7] 99% | [6]; [8] 99% | [6]; at 50.0 µM 99.2%

CCOC(=O)C1=C(C)NC2=C(C(=O)N(c3ccccc3)C2c2ccccc2)C1c1ccccc1 (stereo not given)
inactive: [1]; [7] 5% | [1]; [8] 5% | [2]; [7] 9% | [2]; [8] 9% | [2]; at 50.0 µM 56.4% | [3]; [7] 3% | [3]; [8] 3% | [3]; at 50.0 µM 63.1% | [4]; [7] -11% | [4]; [8] -11% | [4]; at 50.0 µM 65.6% | [5]; [7] -7% | [5]; [8] -7% | [5]; at 50.0 µM 49.2% | [6]; [7] 8% | [6]; [8] 8% | [6]; at 50.0 µM 54.1%
active: [1]; at 50.0 µM 72.5%

Nc1ncnc2nc[nH]c12.[Ag]
active: [1]; [7] 98% | [1]; [8] 99% | [1]; at 50.0 µM 99.3% | [2]; [7] 99% | [2]; [8] 100% | [2]; at 50.0 µM 99.7% | [3]; [7] 97% | [3]; [8] 99% | [3]; at 50.0 µM 99.7% | [4]; [7] 99% | [4]; [8] 99% | [4]; at 50.0 µM 98.5% | [5]; [7] 99% | [5]; [8] 99% | [5]; at 50.0 µM 99.5% | [6]; [7] 97% | [6]; [8] 99% | [6]; at 50.0 µM 99.7%

N#CS/C(Cl)=C(/C(Cl)=C(Cl)Cl)[N+](=O)[O-]
inactive: [1]; [7] 5% | [2]; [7] 18% | [3]; [7] -3% | [4]; [7] -5% | [4]; at 50.0 µM 48.6% | [5]; [7] -21% | [6]; [7] -15%
active: [1]; [8] 99% | [1]; at 50.0 µM 84.8% | [2]; [8] 99% | [2]; at 50.0 µM 70.7% | [3]; [8] 98% | [3]; at 50.0 µM 87.4% | [4]; [8] 98% | [5]; [8] 99% | [5]; at 50.0 µM 85.7% | [6]; [8] 99% | [6]; at 50.0 µM 81.2%

CC(=O)Oc1ccc(C(C)(C)CC(C)(C)C)cc1
inactive: [1]; [7] -1% | [1]; [8] 62% | [2]; [7] -1% | [2]; [8] 41% | [3]; [7] -1% | [3]; [8] 26% | [4]; [7] -3% | [4]; [8] 42% | [5]; [7] 0% | [5]; [8] 55% | [6]; [7] -1% | [6]; [8] 42%
active: [1]; at 50.0 µM 72.2% | [2]; at 50.0 µM 95.3% | [3]; at 50.0 µM 94.8% | [4]; at 50.0 µM 86.3% | [5]; at 50.0 µM 85.8% | [6]; at 50.0 µM 89.5%

Cc1ccc(C(=O)/C=C/c2ccco2)c(C)c1
inactive: [1]; [7] -9% | [1]; [8] -12% | [1]; at 50.0 µM 11.3% | [2]; [7] -42% | [2]; [8] 1% | [2]; at 50.0 µM 25.9% | [3]; [7] -14% | [3]; [8] 15% | [3]; at 50.0 µM 63.8% | [4]; [7] -14% | [4]; [8] 5% | [4]; at 50.0 µM 25.8% | [5]; [7] 2% | [5]; [8] 4% | [5]; at 50.0 µM 54.5% | [6]; [7] -20% | [6]; [8] 61% | [6]; at 50.0 µM 17.6%

O=C1Oc2ccccc2C(=O)/C1=C/N1C(=O)/C(=C/c2ccccc2)NC1=S
inactive: [1]; [7] -23% | [1]; [8] 31% | [1]; at 50.0 µM 66.7% | [2]; [7] -25% | [2]; [8] 27% | [2]; at 50.0 µM 43.3% | [3]; [7] -15% | [3]; [8] 42% | [4]; [7] 4% | [4]; [8] 37% | [4]; at 50.0 µM 60.6% | [5]; [7] -6% | [5]; [8] 45% | [5]; at 50.0 µM 53.5% | [6]; [7] -33% | [6]; [8] 40% | [6]; at 50.0 µM 54%
active: [3]; at 50.0 µM 71.7%

C=CCNC(=O)NC(=O)CSC1=NNC2(C(=O)N1)c1ccccc1-c1ccccc12
inactive: [1]; [7] -4% | [2]; [7] -21% | [2]; [8] 65% | [3]; [7] -11% | [4]; [7] 2% | [5]; [7] -16% | [6]; [7] -6%
active: [1]; [8] 74% | [1]; at 50.0 µM 85.2% | [2]; at 50.0 µM 78.7% | [3]; [8] 85% | [3]; at 50.0 µM 87.1% | [4]; [8] 82% | [4]; at 50.0 µM 85.7% | [5]; [8] 91% | [5]; at 50.0 µM 86.5% | [6]; [8] 88% | [6]; at 50.0 µM 86.7%

From PubChem BioAssay (NCI)
